Bioassay records: PubChem BioAssay, National Center for Advancing Translational Sciences (NCATS)
This is a sample that favours compounds with a hit; in the whole collection about 7.3% have one here.
VACV mCherry inh – vaccinia inhibition (mCherry reporter) | hit rate 0.63% among 310,000 | AID 720579 | Potency, µM (highest dose often 36.5 µM), without a hit: top-dose activity change, negative = inhibition, hits mostly inhibitors | Vaccinia virus mCherry reporter infection, fluorescence; calls by dose curve; tested in A549 cells; also: potency is read from the fitted curve at half-maximal effect; % is scaled to controls: 0 for no effect and ±100 for the full control effect; nearly all actives have a fitted effect of over 35% in size
FMDV antiviral – antivirals against foot and mouth disease virus; FMDV antiviral cell-based qHTS; Potency, µM (titrated, usually from 57.9 µM), without a hit: at the top dose activity change, negative = inhibition, actives largely listed as inhibitors; hit rate 1.2% among 410,000; AID 1159524; calls by dose curve; tested in HEK293T cells; also: read-out not given here; potency is read from the fitted curve at half-maximal effect; % is scaled to controls: 0 for no effect and ±100 for the full control effect; nearly all actives have a fitted effect of over 45% in size
HCV inh – blocks hepatitis C virus. Huh7.5.1 HCVcc-Cre infection, luciferase reporter, 44 h. Potency, µM (titrated, usually from 41.8 µM), without a hit: at the top dose activity change, negative = inhibition, most hits filed as inhibitors. hit rate 3.4% among 340,000. AID 651820; also: potency is read from the fitted curve at half-maximal effect; % is scaled to controls: 0 for no effect and ±100 for the full control effect
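Luciferase read-out (15 sec integration) after a 15 min room-temperature substrate step quantifies HCVcc-Cre infection. Cells, 1,000 per well, had compound added 4 h post-plating, then virus at ~0.5 moi, and were cultured 44 h.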
Vaccinia Venus – inhibitors of vaccinia virus (Venus reporter); Vaccinia virus Venus reporter expression, fluorescence; Potency, µM (titrated, usually from 36.5 µM), inactives show at the highest dose activity change, negative = inhibition, actives largely listed as inhibitors; hit rate 0.46% among 330,000; AID 720580; calls by dose curve; tested in A549 cells; also: potency is read from the fitted curve at half-maximal effect; % is scaled to controls: 0 for no effect and ±100 for the full control effect; nearly all actives have a fitted effect of over 30% in size
HCMV antiviral – human cytomegalovirus inhibition; AID 1259415; hit rate 4.5% among 410,000; HFF cells, HCMV-luciferase reporter, 72 h; active compounds read low; activity change, negative = inhibition, % at 57.5 µM; in the data active = activity change below about -60%; inconclusive = no clear call, values can overlap the other calls; inactive = above about -39%; also: % is scaled to controls: 0 for no effect and ±100 for the full control effect
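HFF cells seeded 16 h at 37C, treated with compounds, infected with luciferase-reporter HCMV at MOI 1 PFU/cell; luciferase read at 72 h post infection, normalized to buffer-only and Salinomycin controls.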
HCV confirm – HCV inhibition, cherry-pick confirmation | shares compounds with HCV inh | Potency, µM (highest dose often 41.8 µM), without a hit: at the top dose activity, negative = inhibition, most hits filed as inhibitors | HCVcc-Cre infectious virus cell assay, luciferase, inhibition | hit rate 78% among 640 | AID 720575; also: potency is read from the fitted curve at half-maximal effect; nearly all actives have a fitted effect of over 80% in size
HCV host tox – counter-screen for HCV inhibitors: host cell cytotoxicity; shares compounds with HCV inh; HCV host cell line cytotoxicity counterscreen; Potency, µM (titrated, usually from 41.8 µM), for inactives: at the top dose activity change, negative = cytotoxicity, most hits filed as inhibitors; hit rate 22% among 640; AID 720576;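 also: potency is read from the fitted curve at half-maximal effect; 44 h compound exposure; % is scaled to controls: 0 for no effect and ±100 for the full control effect; nearly all actives have a fitted effect of over 55% in size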
An asterisk follows results filed as active; i = inactive; ? = inconclusive; · = no result given. Unless noted, calls follow the shape of the dose curve; as a rule, active = well fitted curve in the direction sought with a large enough effect; inconclusive = small, poorly fitted or top-dose-only effect, or another doubt; inactive = no such curve, though single readings can be large; an effect the other way counts as inactive or inconclusive.

SMILES | VACV mCherry inh | FMDV antiviral | HCV inh | Vaccinia Venus | HCMV antiviral | HCV confirm | HCV host tox
O=C1/C(=C/c2ccccc2)C[C@@]2(O)[C@H]3Cc4ccc(O)c5c4[C@@]2(CCN3CC2CC2)C1O5 (some centres not stated) | ? | 10µM* | 3.2µM* | 10µM* | · | 6.3µM* | 10µM*
CCC(C)c1ccc(S(=O)(=O)N2CCN3CCCC3C2)cc1 (configuration not stated) | -15% | 5% | 6% | -19% | -6 | · | ·
COc1cccc(Cn2c(=O)c(C)nc3cnc(OCc4ccccc4)nc32)c1 | · | -20% | · | · | · | · | ·
O=C(Nc1nccs1)c1ncc(Cl)c(Cl)c1Cl | ? | 29% | -10% | -12% | 4 | · | ·
CCOC(=O)C1CCCN(S(=O)(=O)c2ccc(S(=O)(=O)N(CC)CC)cc2)C1 (configuration not stated) | i | ? | 0.89µM* | -25% | -70* | 0.7µM* | 1.8µM*
CC(C)(C)c1csc(NC(=O)CSc2nc3ccccc3c(=O)[nH]2)n1 | · | -25% | 15% | · | -107* | · | ·
C=C(C)COc1ccc(-c2nc(N)ncc2Oc2ccccc2OCC)c(O)c1 | · | 0% | 4.5µM* | ? | 25 | 25µM* | 35%
NC(=O)N/N=C1\c2ccccc2-c2c(C(N)=O)cccc21 | · | -23% | -23% | · | 53 | · | ·
CC1(c2ccc3ccccc3c2)NC(=O)N(CC(=O)N2CCN(Cc3ccccc3)CC2)C1=O (configuration not stated) | · | ? | 3.2µM* | · | · | 0.89µM* | 3.1µM*
CC(=O)OC[C@]12CC[C@H]3[C@@](C)(CC[C@H]4C(C)(C)CCC[C@]34C)[C@@H]1C[C@H](C1=CC(=O)O[C@@H]1OC(C)=O)O2 | · | · | 3% | · | · | · | ·
Cc1ccc(-n2c(SCC(=O)Nc3ccc(N4CCOCC4)cc3)nc3ccccc3c2=O)cc1 | -8% | 2% | ? | 0% | ? | ? | 15%
O=C(NC(=S)Nc1cc([N+](=O)[O-])ccc1O)C1CC1 | · | 8% | 8% | · | 30 | · | ·
c1ccc(Nc2ccccn2)cc1 | · | 25% | -12% | · | -16 | · | ·
CCCC(=O)NNc1c2ccccc2nc2ccccc12 | -8% | -15% | 1.4µM* | 1% | -9 | 0.56µM* | 0.5µM*
COc1cc(OC)cc(-c2c(-c3cccs3)c3cc(-c4ccc5[nH]ccc5c4)ccc3n2C)c1 | ? | 47% | 11µM* | -13% | -9 | 14µM* | 7%
Cc1ccc(N2C(=O)NC(NS(=O)(=O)c3ccccc3)(C(F)(F)F)C2=O)cc1C (configuration not stated) | -4% | -16% | 2% | -18% | -15 | · | ·
COc1ccc(CCn2c(SCC(=O)Nc3cc(C)on3)nc3ccsc3c2=O)cc1OC | · | -10% | ? | · | -12 | ? | 25%
c1ccc2ncccc2c1 | 4% | -20% | 17% | -8% | · | · | ·
CCn1c2c(c(=N)c3ccccc31)CCC2 | -3% | ? | 8.9µM* | -18% | -77* | 25µM* | ?
Cc1ccc(S(=O)(=O)CCC(=O)Nc2cc(C)on2)cc1 | -4% | -15% | · | -13% | 0 | · | ·
Oc1c(N=Nc2ccccn2)ccc2ccccc12 | ? | -81% | 2.5µM* | ? | -101* | 18µM* | ?
COc1cccc(-c2cc(C(=O)Nc3ccc(N(C)C(C)=O)cc3)c3cc(Br)ccc3n2)c1 | · | ? | 11µM* | · | -97* | · | ·
O=C(O)CCCCCN1C(=O)CSC1=S | · | 0% | 10% | -4% | -81* | · | ·
Cc1nc(-c2cnn(-c3ccccc3)c2)c2cc(C)oc2n1 | ? | -24% | 7.1µM* | -26% | -26 | 16µM* | 46%
C/C(CC1CC2=C(CC1(C)C)C(C)(C)CCC2)=N\NC(N)=S (configuration not stated) | -14% | ? | 5.6µM* | ? | -65* | 14µM* | ?
SMILES | VACV mCherry inh | FMDV antiviral | HCV inh | Vaccinia Venus | HCMV antiviral | HCV confirm | HCV host tox
CCOC(=O)c1ccc(NC(=O)Cn2c(=O)cc(C(F)(F)F)c3c(C)nn(C)c32)cc1 | -2% | 10% | · | 2% | 11 | · | ·
COc1cccc(CNC(=O)CN2C(=O)COc3ccc(S(=O)(=O)Nc4ccccc4)cc32)c1 | -14% | 28% | · | -11% | 7 | · | ·
CCOC(=O)CSc1nnc2n1C(C)(C)Cc1ccccc1-2 | · | 12% | -4% | · | 0 | · | ·
CCC(C)c1ccc(NC(=O)Nc2cnccn2)cc1 (configuration not stated) | · | 0% | -4% | · | -1 | · | ·
CCOC(=O)c1cc2c(c(CCO)n1)[C@@H](CCO)N(S(=O)(=O)C(C)(C)C)C2 | -13% | -22% | -4% | -8% | 10 | · | ·
CC(C)CC(=O)N1CCN(c2ccc([N+](=O)[O-])cc2Cl)CC1 | · | ? | -1% | · | -36 | · | ·
CNc1nc(N2CCc3ccccc32)ncc1F | -10% | · | 3.2µM* | -7% | 95 | 20µM* | ?
CNc1ccc(Br)cc(C(=O)/C=C/c2cc(OC)ccc2OC)c1=O | · | 20µM* | 5µM* | · | -102* | ? | -27%
O=C(Nc1ccc2c(c1)Cc1ccccc1-2)c1cccnc1 | · | 23% | 6.3µM* | · | 29 | -22% | -23%
Cc1ccc(C2CCN(C(=S)Nc3cccc(C)c3)C2)cc1 (configuration not stated) | · | 31% | ? | · | ? | · | ·
O=C(CCl)Nc1cc2[nH]c(=O)[nH]c2cc1Br | ? | ? | 6.3µM* | ? | -105* | 16µM* | ?
COc1ccc2nc3cc(Cl)ccc3c(C#N)c2c1 | -22% | 12% | 11% | -4% | -21 | · | ·
CCN1/C(=C/c2ccc3cc(C)cc(C)c3[n+]2CC)Sc2cc(C)ccc21 | · | ? | 7.1µM* | · | -100* | 7.9µM* | 7.9µM*
COc1ccc(NC(=O)CN(c2ccc(OC)c(Cl)c2)S(=O)(=O)c2ccccc2)c(OC)c1 | · | -13% | ? | · | 13 | · | ·
CCCN(Cc1ccccc1)C(=S)Nc1cccc(C(F)(F)F)c1 | · | 9% | ? | · | 0 | · | ·
CC1=C(C(=O)N(C(C)C)C(C)C)CC(CC(=O)NCc2ccco2)C(=O)N1CCCN1CCCC1=O (configuration not stated) | i | -10% | · | -2% | 13 | · | ·
Cc1ccsc1C(=O)N1CCC1(C)C(=O)NCc1cccnc1 (configuration not stated) | i | -10% | · | -3% | 55 | · | ·
COC(=O)C1=C(CN2CCc3ccccc32)NC(=O)NC1c1cc(C)ccc1C (configuration not stated) | · | -3% | ? | -20% | 47 | · | ·
